From PubChem BioAssay AID1159580 (chemical genetic matrix, 2015)
The campaign covered roughly 5,500 compounds. About 2,000 (36%) were called active. Another 18% or so got no clear call; they are omitted. No stated cut-off is given here; in the data, active means normalized growth mostly below about 0.91 (no sharp cut-off); inconclusive means no clear call, values can overlap the other calls; inactive means mostly above about 0.92. The list shows a part of the results.

Assay: chemical genetic growth profiling, strain panel (AID 1159580);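 further: tested at 20 µM; growth read once vehicle control cultures reached saturation at 30 °C; 1 = growth at the plate median or of vehicle wells; lower values mean less growth of the strain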
Details: growth OD

Measured: normalized growth

O=C(CC(Nc1ccccc1)c1ccccc1)C1CC1 (stereo not given)
inactive: S. cerevisiae deletion strains, locus YAL013W, strain DEP1, hits give low values 1 | S. cerevisiae deletion strains, locus YBR229C, strain ROT2, hits give low values 0.99 | S. cerevisiae deletion strains, locus YCL061C, strain MRC1, hits give low values 0.974 | S. cerevisiae deletion strains, locus YDL101C, strain DUN1, hits give low values 0.988 | S. cerevisiae deletion strains, locus YDL134C, strain PPH21, hits give low values 0.982 | S. cerevisiae deletion strains, locus YDR150W, strain NUM1, hits give low values 0.982 | S. cerevisiae deletion strains, locus YEL061C, strain CIN8, hits give low values 0.992 | S. cerevisiae deletion strains, locus YGR078C, strain PAC10, hits give low values 1.03 | S. cerevisiae deletion strains, locus YHR030C, strain SLT2, hits give low values 0.968 | S. cerevisiae deletion strains, locus YHR087W, strain rtc3, hits give low values 1.04 | S. cerevisiae deletion strains, locus YJL187C, strain SWE1, hits give low values 1 | S. cerevisiae deletion strains, locus YJR043C, strain POL32, hits give low values 0.996 | S. cerevisiae deletion strains, locus YJR075W, strain HOC1, hits give low values 0.969 | S. cerevisiae deletion strains, locus YLR039C, strain RIC1, hits give low values 0.869 | S. cerevisiae deletion strains, locus YLR058C, strain SHM2 (second series), hits give low values 0.998 | S. cerevisiae deletion strains, locus YLR085C, strain ARP6, hits give low values 0.992 | S. cerevisiae deletion strains, locus YLR262C, strain YPT6, hits give low values 0.938 | S. cerevisiae deletion strains, locus YML094W, strain GIM5, hits give low values 1.01 | S. cerevisiae deletion strains, locus YMR219W, strain ESC1, hits give low values 0.994 | S. cerevisiae deletion strains, locus YMR263W, strain SAP30, hits give low values 1.01 | S. cerevisiae deletion strains, locus YMR307W, strain GAS1, hits give low values 1.19 | S. cerevisiae deletion strains, locus YNL128W, strain TEP1, hits give low values 0.989 | S. cerevisiae deletion strains, locus YNL153C, strain GIM3, hits give low values 1.01 | S. cerevisiae deletion strains, locus YNL298W, strain CLA4 (second series), hits give low values 0.985 | S. cerevisiae deletion strains, locus YNL322C, strain KRE1, hits give low values 0.982 | S. cerevisiae deletion strains, locus YNR030W, strain Alg12, hits give low values 1 | S. cerevisiae deletion strains, locus YPL055C, strain LGE1, hits give low values 1.02 | S. cerevisiae deletion strains, locus YPL241C, strain CIN2, hits give low values 0.981 | S. cerevisiae deletion strains, locus YPR135W, strain CTF4, hits give low values 0.915 | S. cerevisiae strains, strain wild type, hits give low values 0.979
